High-throughput results: PubChem BioAssay, National Center for Advancing Translational Sciences (NCATS)
Sampled rows, rich in hits. Any-hit rate of the full collection: about 3%.
KDM4E inh – inhibitors of human JMJD2E histone demethylase; B2RXH2; JMJD2E catalytic domain, FDH-coupled NADH fluorescence (FDH is formaldehyde dehydrogenase); Potency, µM (titrated, usually from 57.1 µM), for inactives: top-dose activity change, negative = inhibition, most hits filed as inhibitors; 1.6% of 230,000 active; AID 2147; active = well fitted inhibition curve with a large enough effect, not every such curve was filed as active; inconclusive = small, poorly fitted or top-dose-only effect, or another doubt; inactive = no such curve, though single readings can be large or run the other way;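 also: potency is read from the fitted curve at half-maximal effect; 0% = wells with enzyme and -100% = buffer wells without enzyme; nearly all actives have a fitted effect of over 50% in size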
Target sequence (B2RXH2 1-337 limits assumed): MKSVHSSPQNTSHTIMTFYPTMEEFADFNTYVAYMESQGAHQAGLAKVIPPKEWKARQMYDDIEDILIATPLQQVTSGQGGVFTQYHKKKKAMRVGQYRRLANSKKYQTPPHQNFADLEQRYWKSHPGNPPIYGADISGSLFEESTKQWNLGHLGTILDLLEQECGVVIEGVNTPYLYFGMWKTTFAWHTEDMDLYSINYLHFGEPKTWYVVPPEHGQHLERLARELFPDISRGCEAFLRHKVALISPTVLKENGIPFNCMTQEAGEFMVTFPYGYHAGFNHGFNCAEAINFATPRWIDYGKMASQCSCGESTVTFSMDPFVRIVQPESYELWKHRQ
Tau FP inhib – inhibitors of human tau fibril formation; P10636; K18 P301L tau heparin fibrillization, Alexa594 FP, 6 h; Potency, µM (doses to about 57.7 µM), without a hit: at the top dose activity, negative = inhibition, usual class: inhibitors; 0.39% of 280,000 active; AID 1468; also: potency is read from the fitted curve at half-maximal effect; nearly all actives have a fitted effect of over 55% in size
Target sequence (P10636 561-689 P618L limits assumed): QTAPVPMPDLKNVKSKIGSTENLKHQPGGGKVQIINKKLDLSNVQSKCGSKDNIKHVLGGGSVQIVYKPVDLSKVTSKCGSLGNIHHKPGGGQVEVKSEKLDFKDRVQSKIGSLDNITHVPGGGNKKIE
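Recombinant K18 P301L […], labeled with Alexa 594 at 0.24 uM over 15 uM unlabeled; heparin inducer 20 uM final; 37 C, 6 hr; FP endpoint.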
Tau fibril ThT – tau fibrillization inhibition (ThT binding). P10636. recombinant tau K18 P301L, heparin-induced fibrillization, ThT fluorescence. Potency, µM (titrated, usually from 57.4 µM), inactives show top-dose activity, negative = inhibition, most hits filed as inhibitors. 2.1% of 270,000 active. AID 1460; also: potency is read from the fitted curve at half-maximal effect; nearly all actives have a fitted effect of over 55% in size
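K18 P301L tau (15 uM + 0.24 uM Alexa 594-tagged), heparin 20 uM, NaOAc pH 7, 6 h 37 C; ThT 30 uM, 1 h RT, ex 450/em 510 nm.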
Tau fluor counter – counter-screen for tau fibril formation inhibitors. tau K18 P301L (four-repeat tau fragment) Alexa594 fluorescence, heparin fibrillization. Potency, µM (top dose mostly 57.7 µM), inactives show at the highest dose activity change, negative = decrease. 0.93% of 280,000 active; also: potency is read from the fitted curve at half-maximal effect; nearly all actives have a fitted effect of over 55% in size
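Human K18 P301L tau (15 uM unlabeled plus 0.24 uM Alexa 594-labeled, final) in 100 mM sodium acetate pH 7 was mixed with compound and 20 uM heparin and incubated 6 hr at 37 C.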
FBPA coupling cs – coupling enzyme interference in Giardia aldolase counter-screen. coupling enzyme system counterscreen, AmpLite Red fluorescence. activity change, negative = inhibition, % at 58.2 µM, hits read low. 0.67% of 290,000 active. AID 2472; in the data active = activity change below about -30%
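First, compound is pin-transferred into glyceraldehyde-3-phosphate coupling-enzyme reagent at 57.5 uM final and held 10 min at RT. Next, substrate, coupling system and AmpLite Red are added. After 20 min RT, fluorescence (525/598 nm) is read.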
An asterisk follows results filed as active; ? = inconclusive; nt = not tested or not shown; [ ] = dose if it differs, or a comment. Unless noted, calls follow the shape of the dose curve; as a rule, active = well fitted curve in the direction sought with a large enough effect; inconclusive = small, poorly fitted or top-dose-only effect, or another doubt; inactive = no such curve, though single readings can be large; an effect the other way counts as inactive or inconclusive. Unless noted, % is scaled to controls: 0 for no effect and ±100 for the full control effect.

SMILES	KDM4E inh	Tau FP inhib	Tau fibril ThT	Tau fluor counter	FBPA coupling cs
CC(=O)N1CCN(c2ccc(NC(=O)c3ccc(C(C)(C)C)cc3)cc2)CC1	1%	1%	3.5µM*	?	0
Cc1cc(CNC(=O)COc2ccccc2)c2ccccc2n1	3%	7%	5%	3%	3
CCN(CC)c1ccc2cc(/C(N)=N/NC(=O)c3cccs3)c(=O)oc2c1	-1%	-7%	0.79µM*	-4%	4
COc1cc(NC(=O)c2csc(N)n2)cc(C(=O)Nc2cccc(C(F)(F)F)c2)c1	-27%	?	?	?	0
CC(=O)Nc1ccc(N2N=C(C)C(N=Nc3ccccc3)C2=O)cc1 (stereo unspecified)	-7%	4%	4.5µM*	-30%	1
CSc1nnc(C)c(/C=C/Nc2ccc(C)cc2)n1	-3%	2%	5µM*	-23%	-1
COc1cccc2nc(-c3cccs3)nc(NN3C(=O)C=C(C)C3=O)c12	nt	nt	nt	nt	-3
O=C(CN1C(=O)C2CCCCN2c2ccc(C(=O)N3CCCC3)cc21)NCc1cccc(Cl)c1 (stereo unspecified)	nt	1%	-5%	-3%	nt
CCOc1ccc(NC(=O)CC2C(=O)N(c3cccc(C)c3)C(=O)N2Cc2cccnc2)cc1 (stereo unspecified)	nt	3%	15%	-5%	nt
CC(C)c1ccc(NC(=S)NCCc2c[nH]c3ccccc23)cc1	-26%	2%	?	11µM*[quencher]	-2
Cc1[nH]c2ccc(C(C)C)cc2c1CC(=O)O	?	7%	nt	2%	1
Cc1ccc(C(=O)NCC(c2ccco2)S(=O)(=O)c2ccc(Cl)cc2)cc1C (stereo unspecified)	nt	-12%	-16%	-24%	nt
CCN(CC)c1ccc(NC(=O)CSc2nnc(C)c(=O)[nH]2)cc1	nt	2%	-16%	-19%	nt
c1ccc(Oc2nc(NC3CCCCC3)c3[nH]cnc3n2)cc1	nt	-1%	1%	-9%	-7
Clc1ccc(NNc2ccnc3cc(Cl)ccc23)cc1	-4%	-9%	3.2µM*	?	-1
COc1ccc(NC(=O)N2CCc3nc(-c4ccc(OC)cc4C)c4c(c3C2)CO[C@@H](c2ccccc2)C4)cc1	0%[11.4 µM]	7%[11.6 µM]	-4%[11.5 µM]	-5%[11.6 µM]	2
CC(=O)Nc1ccc(S(=O)(=O)NC2=C(N3CCN(c4ccc(F)cc4)CC3)C(=O)c3ccccc3C2=O)cc1	?	?	5.6µM*	13µM*[quencher]	-56*
Cc1c(Cl)cccc1NC(=S)N=Nc1c(O)n(CN2CCOCC2)c2ccccc12	3%	-14%	?	18µM*[quencher]	-2
CC(NC(=O)c1sc2ncccc2c1-n1cccc1)c1ccccc1 (stereo unspecified)	nt	1%	-3%	-4%	nt
CSCC[C@H](NC(=O)[C@H](CC(C)C)NC(=O)CNC(=O)[C@H](Cc1ccccc1)NC(=O)[C@H](Cc1ccccc1)NC(=O)[C@H](CCC(N)=O)NC(=O)[C@H](CCC(N)=O)NC(=O)[C@@H]1CCCN1C(=O)[C@H](CCCCN)NC(=O)[C@@H]1CCCN1C(=O)[C@@H](N)CCCN=C(N)N)C(N)=O	nt	nt	nt	nt	2
O=C(O)c1cccc(-c2ccc(/C=c3/sc4nc5ccccc5n4c3=O)o2)c1	-20%	8%	?	-7%	-2
COc1ccc(OC)c(NC(=S)NCc2cccs2)c1	6%	4%	2%	2%	2
CCOC(=O)c1c(-c2ccc(OC)cc2)csc1NC(=O)CNCc1ccco1	-1%	0%	1%	-3%	-9
Cc1ccc(/C=C2\SC(=S)N(/N=C/c3cc([N+](=O)[O-])ccc3O)C2=O)o1	5%	?	18µM*	?	-6
CC1(C)CC(=O)C(C=Nc2ccc(O)c(N=CC3=C(O)CC(C)(C)CC3=O)c2)=C(O)C1	3.2µM*	?	4µM*	?	-11
O=C(O)CSc1cc(C(=O)c2ccccc2O)cn2c(=O)c3c(-c4ccccc4)csc3nc12	0%	-4%	25µM*	-12%	14
COc1ccccc1NC(=S)NNC(=O)c1nn(C)c(C)c1Br	7.9µM*	-5%	?	-17%	4
CC(C)(C)C(=O)c1sc2nc(-c3cccs3)cc(C(F)(F)F)c2c1N	6.3µM*	-6%	?	-5%	0
C=CCN1C=C2C(=O)C(C)(OC(=O)CC)C(=O)C=C2C=C1CCCC (stereo unspecified)	-5%[11.4 µM]	0%[11.6 µM]	-5%[11.5 µM]	-7%[11.6 µM]	-8
N#Cc1cccc(NC(=O)COC(=O)c2ccccc2Sc2ccccc2C#N)c1	7%	16µM*	14%	?	0
